From PubChem BioAssay
In the library only some 1.3% were active in any assay of this set; here they are far more common.
pAkt inh: blocks phosphorylation of Akt; Neuro2A IGF-stimulated pAkt S473 HTRF, 20 min; hits give low values; activity change, % for hits at 50 µM; 360,000 tested, 0.32% active; AID 651550; in the data active = activity change below about -80%; inconclusive = mostly about -51% to -80%; note: % is set by controls: 0 for no effect and ±100 for the full control effect
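Neuro2A cells in DMEM with 0.5% FBS, overnight at 37 deg C, given compound at single 50 µM final, then IGF (6 nM final) for 20 min at 37 deg C. Lysed; phospho-Akt Ser473 by HTRF after 24 h, 665/615 ratio.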
RXFP1 agonist: activates the human relaxin receptor RXFP1; Q9HBX9; HEK293T-RXFP1 cAMP TR-FRET, 30 min; response scale: percent of porcine relaxin response, buffer zero; Potency, µM (top dose mostly 57.5 µM), for the others: at the highest dose activation, actives largely listed as activators; 370,000 tested, 0.3% active; AID 2676; active = well fitted activation curve with a large enough effect; inconclusive = small, poorly fitted or top-dose-only effect; note: potency is the fitted concentration of half-maximal effect; % is set by controls: 0 for no effect and ±100 for the full control effect; nearly all actives have a fitted effect of over 60% in size
Target sequence (Q9HBX9 whole entry, looked up): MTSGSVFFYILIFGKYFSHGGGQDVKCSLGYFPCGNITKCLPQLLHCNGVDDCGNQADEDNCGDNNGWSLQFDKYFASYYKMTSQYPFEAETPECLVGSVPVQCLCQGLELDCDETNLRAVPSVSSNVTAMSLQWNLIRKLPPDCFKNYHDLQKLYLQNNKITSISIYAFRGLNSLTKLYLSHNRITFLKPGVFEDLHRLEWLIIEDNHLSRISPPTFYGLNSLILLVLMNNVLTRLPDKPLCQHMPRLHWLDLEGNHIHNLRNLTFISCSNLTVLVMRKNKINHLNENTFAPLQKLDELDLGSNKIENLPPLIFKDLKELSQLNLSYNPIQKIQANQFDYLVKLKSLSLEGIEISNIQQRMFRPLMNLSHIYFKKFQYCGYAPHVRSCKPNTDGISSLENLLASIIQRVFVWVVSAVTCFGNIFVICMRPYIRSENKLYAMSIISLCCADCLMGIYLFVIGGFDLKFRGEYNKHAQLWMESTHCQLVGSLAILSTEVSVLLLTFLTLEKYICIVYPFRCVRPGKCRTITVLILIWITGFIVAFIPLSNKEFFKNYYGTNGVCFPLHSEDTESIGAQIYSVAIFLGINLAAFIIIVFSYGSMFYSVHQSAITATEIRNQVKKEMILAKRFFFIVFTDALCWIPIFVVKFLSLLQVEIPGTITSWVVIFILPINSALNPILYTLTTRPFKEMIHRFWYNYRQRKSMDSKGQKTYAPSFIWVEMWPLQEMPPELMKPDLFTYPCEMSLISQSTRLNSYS
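Agonist response is measured as cAMP accumulation in an RXFP1-transfected HEK293T line under PDE4 inhibition. Values are scaled between buffer-only and 29 nM porcine relaxin, and EC50s come from standard Hill equation fits.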
gsp antag: antagonizes gsp, the McCune-Albright syndrome mutation; gsp-mutant cells, cAMP HTRF, 30 min; Potency, µM (doses to about 76.9 µM), without a hit: top-dose activity change, negative = inhibition, hits mostly inhibitors; 340,000 tested, 0.4% active; calls by dose curve; cell line not stated here;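 note: intracellular cAMP measured with PDE inhibitor Ro 20-1724 present during compound exposure; potency is the fitted concentration of half-maximal effect; % is set by controls: 0 for no effect and ±100 for the full control effect; nearly all actives have a fitted effect of over 65% in size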
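Measurement of cellular cAMP by homogeneous time-resolved fluorescence following a 30 min compound exposure at 37C. The PDE inhibitor […] was present throughout; the assay buffer was DPBS with 0.05% BSA and 0.005% Tween 20.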
gsp agonist: agonists of gsp mutant (McCune-Albright syndrome); gsp mutant cells, cAMP HTRF, 30 min; Potency, µM (top dose mostly 76.9 µM), for inactives: at the highest dose activation (cAMP increase), usual class: activators; 340,000 tested, 0.13% active; AID 624287; active = well fitted activation curve with a large enough effect; inconclusive = small, poorly fitted or top-dose-only effect, or another doubt; inactive = no such curve, though single readings can be large or run the other way; cell line not stated here;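 note: phosphodiesterase inhibitor Ro 20-1724 added with compounds to block cAMP breakdown; potency is the fitted concentration of half-maximal effect; nearly all actives have a fitted effect of over 60% in size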
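Cells stably selected in G418 were plated at 2000/well, grown 16-24 hr, then given compounds in DMSO with the PDE inhibitor […] (300 uM solution added) for 30 min at 37C; cAMP was read by HTRF.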
RXFP1 antag: RXFP1 (human) relaxin receptor antagonism; Q9HBX9; HEK293-RXFP1, relaxin-stimulated cAMP HTRF, 30 min; hits give low values; activity change, negative = inhibition, % at 57.5 µM; 350,000 tested, 0.59% active;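 active = activity change of -60% or lower, but not beyond a set lower limit; inconclusive = change between -60% and -40%, or beyond the set limit; inactive = change above -40%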; note: % is set by controls: 0 for no effect and ±100 for the full control effect
Starred values were filed as active, the others as inactive; i = inactive; ? = inconclusive; . = not tested or not shown; ! = a repeat was not active; [ ] = dose if it differs, or a comment.

SMILES | pAkt inh | RXFP1 agonist | gsp antag | gsp agonist | RXFP1 antag
COc1ccc(Cl)cc1C(=O)Nc1ccc2oc(-c3ccc(C(C)(C)C)cc3)nc2c1 | . | ? | . | . | -2.6
O=C(CCCn1c(=S)[nH]c2cc3c(cc2c1=O)OCO3)NCc1ccccc1Cl | i | ? | 20.4% | ? | -107.5*
CC(NC(=O)CSc1nc(-c2cccc(Cl)c2)nc2cc(=O)[nH]n12)c1nc2ccccc2n1C (stereo not given) | . | 1.3% | . | . | 4.2
COc1ccc([C@]23Cc4cc(OC)c(OC)cc4C(O2)C2=C(CC(C)(C)CC2=O)O3)cc1 | . | -0.2%[11.5 µM] | . | . | .
Cc1ccc(SC(c2ccc(C)cc2)C(Cn2cncn2)C(=O)c2ccccc2)cc1 (stereo not given) | i | -2.8% | -13.6% | ? | -23.1
CCOC(=O)N1CCN(C(=O)CN(Cc2ccc(Cl)cc2)S(=O)(=O)c2ccccc2)CC1 | -103.3%* | 0.1% | -6.2% | -9.3% | 8.3
CC(C)Cc1nn2c(=O)cc(COC(=O)c3ccc(NC(=O)C4CCCCC4)cc3)nc2s1 | . | -2.9% | . | . | 8.5
CCCC(O)(c1ccc(CC)cc1)C(CN1CCOCC1)c1ccccc1 (stereo not given) | i | -2.8% | 1.5% | -8.8%[15.4 µM] | -62.4*
CCOCCCNC(=O)c1cn(C)c2ccc(S(=O)(=O)N(C)C3CCCCC3)cc2c1=O | . | -0.5% | . | . | .
Cc1ccc(C)c(Cn2nnc3c(=O)[nH]c(C4CCCN(C(=O)CC(C)C)C4)nc32)c1 (stereo not given) | i | 2.3% | -9.6% | 12.9% | 1.5
CCN(CC)S(=O)(=O)c1ccc(NC(=O)C2COc3ccccc3O2)cc1 (stereo not given) | -120.6%* | 0.3% | 0.3% | 29.7% | 4.4
CN(C)CCOCCOc1ccc(Cl)cc1C(C)(C)C | i | -0.9% | 0.1% | -35.2%[15.4 µM] | ?
COc1ccc(-c2csc(N(CCCN(C)C)C(=O)c3ccc(C(C)(C)C)cc3)n2)cc1 | i | -0.4% | 4.5% | 0.1%[15.4 µM] | -65.1*
CN(C)c1nc(N(C)C)nc(N(C#N)CCOc2ccccc2)n1 | -110.6%* | 3.3% | -9.4% | 7.8% | -3.5
O=C1/C(=C/c2ccc(Br)cc2)Oc2cc(O)ccc21 | i | 8.1% | -25.2% | 25.4% | 1.6
COc1ccc2[nH]c(=O)c(COC(=O)c3ccco3)cc2c1 | -113.8%* | ? | 12.5% | 14.2% | 1.4
C=CCn1cc(-c2ccc(Cl)cc2)cc(C#N)c1=O | i | 0.4% | 1.0% | -2.1% | -1.0
Cc1ccc2c(c1)-c1cc(C)nn1C(c1cc(Br)ccc1O)N2 (stereo not given) | . | -3.4% | . | . | -114.0*
CC(CNC(=O)c1cc(COc2ccc3ncccc3c2)on1)c1ccccc1 (stereo not given) | i | -1.1% | 31.6µM* | -1.7% | -32.4
CCc1ccc(NC(=O)N2CC(C)Oc3ccc(C)cc32)cc1 (stereo not given) | . | 0.1% | . | . | -62.3*
CC(NC(=O)CN(c1cccc(C(F)(F)F)c1)S(C)(=O)=O)c1ccccc1 (stereo not given) | i | 0.6% | 0.3% | -19.2% | 5.5
CC(C)OCCCn1c(SCC(=O)Nc2ccccc2C(F)(F)F)nc2nccnc2c1=O | i | ? | 10.7% | 39.8µM* | 45.3
Cn1c(CNC(=O)c2ccco2)nnc1SCC(=O)c1ccccc1 | i | -0.2% | 1.4% | 28.0%[15.4 µM] | -7.3
COc1ccc(NC(=O)c2c(NCc3cccc(F)c3)sc3c2CCC3)c(OC)c1 | . | 1.1% | . | . | -61.8*
COC(=O)c1sccc1-c1ccc(C(=O)Nc2ccccc2)o1 | -128.2%* | 2.4% | -26.3% | 15.1% | 1.1
SMILES | pAkt inh | RXFP1 agonist | gsp antag | gsp agonist | RXFP1 antag
Cc1ccc(NC(=O)c2ccc(NC(=O)N3CCSc4ncccc43)cc2)cc1Cl | . | -0.6% | . | . | -13.6
CCc1ccc(NC(=O)CN2C(=O)CC(c3ccccc3)Sc3ccccc32)cc1 (stereo not given) | . | -0.7% | . | . | .
CCn1c2ccccc2c2cc(CN3CCN(Cc4cc(OC)ccc4O)CC3)ccc21 | i | 3.1% | 8.3% | -27.9% | -9.2
COc1ccc(/C=N/NC(=O)c2cc(-c3ccc(C)cc3C)nc3ccccc23)cc1COC(C)=O | -88.6%* | 0.9% | -13.1% | -15.6% | -13.8
CCOc1ccc(C(=O)Nc2cc(-c3ccccc3)no2)cc1 | . | 0.0% | . | . | -10.6
CCc1nnc(NC(=O)CSc2nc(C3CCCCC3)nc3ccccc23)s1 | i | ? | 2.4% | ? | 2.9
CC(C)OC(=O)C(C(=O)C(F)(F)F)c1cc(NS(=O)(=O)c2ccc3ccccc3c2)c2ccccc2c1O (stereo not given) | i | 0.9% | -10.8% | -26.2% | -85.5*
O=C(Nc1ccccc1C(=O)O)c1ccc(NC(=O)C2CCCCC2)cc1 | i | 0.6% | 31.6µM* | 6.7%[15.4 µM] | ?
COc1ccc(-n2c(=S)[nH]c3cc(C(=O)NCc4cccnc4)ccc3c2=O)c(OC)c1 | i | 3.0% | -11.1% | 12.9% | -71.1*
COc1ccccc1C(=O)OCc1cc(=O)n2c(C)csc2n1 | . | 5.1% | . | . | .
COc1ccc(NS(=O)(=O)c2ccc(O)c(NC(=O)c3ccc(S(=O)(=O)N4CCCC4)cc3)c2)cc1 | i | -1.5% | -4.8% | -15.2% | -60.1*
Cn1nc(C(F)(F)F)c(C#N)c1N1CCN(c2ccccc2F)CC1 | -107.0%* | 2.1% | 4.4% | 23.9% | 10.6
CCC(=O)N1CCN(c2ccc(NC(=O)c3cc4ccccc4o3)cc2Cl)CC1 | i | 3.6% | 20µM* | 6.3% | -33.2
COc1ccc(Cn2c(=O)[nH]c3cc(C(=O)NCCC(C)C)ccc3c2=O)cc1 | . | 0.8% | . | . | .
Cc1ccc(N2CCN(C(=O)C3CCN(S(=O)(=O)c4ccc5c(c4)oc(=O)n5C)CC3)CC2C)cc1 (stereo not given) | . | -1.6% | . | . | .
CCOc1cc(/C=C2\SC(=S)N(NS(=O)(=O)c3ccccc3)C2=O)ccc1O | i | -15.7% | 25.1µM* | -48.8% | -18.0
Cn1c(=O)c2sccc2n2c(CCCC(=O)NCc3ccc4c(c3)OCO4)nnc12 | i | ? | -0.6% | 35.5µM* | 8.5
O=C(C(=Cc1ccccc1)CN1CCCCC1)c1ccccc1 | i | . | -8.5% | 29.9% | -72.2*
N#CC(c1ccccc1)C(CC(=NO)c1ccccc1)c1ccccc1 (stereo not given) | i | . | . | -0.6% | -90.8*
CCC(Sc1ccc2nnc(-c3cccnc3)n2n1)C(=O)OC (stereo not given) | i | 14.1µM* | 3.0% | ? | 22.4
Cc1nc2c(C(=O)NCCc3ccc(Cl)cc3)cnn2c(C)c1Cc1ccc(F)cc1 | . | -1.1% | . | . | -61.4*
COc1ccccc1NC(=O)C1CCN(S(=O)(=O)c2ccc3[nH]c4c(c3c2)CCCCC4)CC1 | . | 1.0% | . | . | -6.1
CCc1ccccc1N(CC)C(=O)Cn1nc(Cc2ccncc2)c2ccccc2c1=O | . | -0.9% | . | . | 15.7
COc1ccc(-c2nn(-c3ccccc3)cc2/C=C2/SC(=S)N(CCC(=O)O)C2=O)cc1 | i | 0.5% | 31.6µM* | -5.1%[15.4 µM] | -6.0
